Screens from PubChem BioAssay.
WRN helicase inh – inhibitors of human WRN helicase. hit rate 0.46% among 360,000. Potency, µM (highest dose often 114 µM), for the others: at the highest dose activity change, negative = inhibition, usual class: inhibitors. Q14191. WRN helicase unwinding, fluorescent forked duplex, kinetic; also: % is scaled to controls: 0 for no effect and ±100 for the full control effect; nearly all actives have a fitted effect of over 55% in size
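Primary qHTS, 1536-well format. 20 nM WRN + compound, 15 min RT; start with 100 nM forked fluorophore/quencher duplex, 2 mM ATP (final); kinetic read ex 525/em 598 nm.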
FEN1 inhibitor – blocks human flap endonuclease 1 | P39748 | Recombinant FEN1 flap cleavage, fluorescence, 15 min | Potency, µM (highest dose often 114 µM), for inactives: at the top dose activity change, negative = inhibition, actives largely listed as inhibitors | hit rate 0.35% among 390,000 | AID 588795; also: % is scaled to controls: 0 for no effect and ±100 for the full control effect; nearly all actives have a fitted effect of over 65% in size
Target sequence (P39748 whole entry, looked up): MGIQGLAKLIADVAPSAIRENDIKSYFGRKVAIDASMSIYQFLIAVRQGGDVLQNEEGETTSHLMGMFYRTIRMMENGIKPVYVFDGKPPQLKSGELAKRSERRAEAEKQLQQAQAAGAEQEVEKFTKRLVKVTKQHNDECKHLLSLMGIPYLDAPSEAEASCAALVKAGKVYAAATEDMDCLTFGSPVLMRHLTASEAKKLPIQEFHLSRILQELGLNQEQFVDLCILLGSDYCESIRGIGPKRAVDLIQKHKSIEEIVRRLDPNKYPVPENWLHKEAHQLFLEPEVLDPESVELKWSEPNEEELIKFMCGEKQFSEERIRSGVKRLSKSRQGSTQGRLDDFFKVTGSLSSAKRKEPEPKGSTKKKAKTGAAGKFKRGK
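FEN1 at 10 nM, compound pretreatment for 15 min (room temperature), 50 nM final substrate to initiate; endpoint reads at 0 and 15 min; DMSO-only plates used as vehicle background.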
POLH inh – blocks human DNA polymerase eta activity; Q9Y253; recombinant Pol eta, fluorescent DNA replication assay; Potency, µM (top dose mostly 114 µM), inactives show top-dose activity change, negative = inhibition, most hits filed as inhibitors; hit rate 1.2% among 390,000; AID 588591; also: % is scaled to controls: 0 for no effect and ±100 for the full control effect
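Pol eta (10 nM) was preincubated with compounds for 15 min at room temperature, after which fluorescent replication substrate (50 nM final) was added to start the reaction. Fluorescence was read kinetically at 0 and 10 min.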
Pol beta inh – inhibitors of human DNA polymerase beta. Pol beta primer extension/strand displacement, fluorescence kinetic. Potency, µM (highest dose often 114 µM), inactives show at the highest dose activity change, negative = inhibition, most hits filed as inhibitors. hit rate 1.3% among 340,000; also: % is scaled to controls: 0 for no effect and ±100 for the full control effect
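10 nM enzyme + cpd, 15 min RT; start with substrate 50 nM final; read 0 min and after 10 min RT. Corrected, normalized data; 4-parameter Hill curve fit.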
Pol kappa inh – inhibitors of human DNA polymerase kappa; Q9UBT6; purified Pol kappa, fluorescent DNA synthesis assay, 10 min; Potency, µM (highest dose often 107 µM), inactives show top-dose activity, negative = inhibition, usual class: inhibitors; hit rate 0.53% among 400,000; also: % is scaled to controls: 0 for no effect and ±100 for the full control effect
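Activity was followed as the change in fluorescence between reads at 0 and 10 min after starting the reaction with 50 nM substrate. Beforehand, 10 nM polymerase had been preincubated with compound for 15 min at room temperature.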
Pol iota inh – DNA polymerase iota (human) inhibition; Q9UNA4; Pol iota fluorescent replication assay, 10 min; Potency, µM (top dose mostly 115 µM), without a hit: at the highest dose activity, negative = inhibition, hits mostly inhibitors; hit rate 1% among 390,000; AID 588590
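Fluorescent replication assay read twice, at 0 min and 10 min after adding 50 nM (final) substrate. Enzyme (10 nM) and compounds were first incubated 15 min at room temperature; enzyme-free buffer wells were negative controls.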
Starred values were filed as active, the others as inactive; ? = inconclusive; / = no result shown; [ ] = another dose, or the depositor's remark. Only some compounds are listed: those with a hit (about 2.4% of all), similar ones and a draw of the others. Calls follow the shape of the dose curve; as a rule, active = well fitted curve in the direction sought with a large enough effect; inconclusive = small, poorly fitted or top-dose-only effect, or another doubt; inactive = no such curve, though single readings can be large; an effect the other way counts as inactive or inconclusive. Potency is read from the fitted curve at half-maximal effect.

SMILES	WRN helicase inh	FEN1 inhibitor	POLH inh	Pol beta inh	Pol kappa inh	Pol iota inh
O=S(=O)(Nc1ncccn1)c1cc(Cl)ccc1Cl	2%	4%	-6%	34%	-6%	111%
O=C(NCCc1ccc(Cl)cc1)C1COc2ccccc2O1 (configuration not stated)	5%[11.6 µM]	37%	-13%	-29%	-19%	50µM*
Cc1ccc(NC2=C/C(=N/S(=O)(=O)c3cccs3)c3ccccc3C2=O)cc1C	-5%	0%	-9%	47%	-19%	14%
COc1ccc(CCNC(=O)c2ccc3c(c2)c(C)c(C)n3Cc2ccc(F)cc2)c(OC)c1OC	/	-8%	3%	1%	-8%	-9%
COc1cc(Nc2nc(SCC(=O)c3ccc(Br)cc3)nc3ccccc23)cc(OC)c1	/	2%	?	?	1%[60.1 µM]	79µM*
O=C(Cn1ncc2c3ccccc3n(Cc3cccc(Cl)c3)c2c1=O)NCc1cccs1	/	14%	-17%	25µM*	-27%	?
O=C(Nc1cccc(Cl)c1)c1cnccn1	-2%	1%	6%	39%	2%	116%
COc1cccc(OCc2nnc(SCC(=O)NCc3ccco3)n2C)c1	-10%	-10%	-2%	-10%	-14%	2%
CCn1c(=N)c(S(=O)(=O)c2ccc(Cl)cc2)cc2c(=O)n3ccccc3nc21	/	/	/	-1%	/	/
CC(C)CCOc1ccc(N)cc1	/	/	/	/	-9%[60.1 µM]	/
COc1ccc(-c2cc(=O)c3c(O)cc(O[C@H]4OC(COC5OC(C)C(O)C(O)[C@H]5O)C(O)C(O)C4O)cc3o2)cc1O (some centres not stated)	/	/	/	/	20µM*	/
COc1ccc(O)c(C(=O)C2c3ccccc3C(=O)N2c2ccc(C)cc2)c1 (configuration not stated)	50µM*	-6%	-13%	-9%	-17%	8%
CC1(C)CCC(C)(C)c2cc(C(=O)Nc3ccc(C(=O)O)cc3)ccc21	/	/	/	/	7%[19.4 µM]	/
COc1ccc(-c2ccc(C)cc2)cc1C1C2C=CCC(C)C2C(=O)N1Cc1ccccc1 (configuration not stated)	/	6%	/	/	4%	5%
COc1cc(/C=N/Nc2ccccc2)ccc1O	8%	9%	-11%	-16%	-9%	?
COc1ccc(CC2=CC(=O)c3ccccc3C2=O)cc1	-9%[11.6 µM]	?	?	-2%	-11%	10µM*
COc1cc(NC(=O)COc2ccccc2Cl)ccc1NC(=O)c1cccs1	-5%	9%	0%	7%	-2%	50µM*
CCOC(=S)SSC(=S)OCC	/	/	/	/	1%[19.4 µM]	/
COCc1c(C(=O)N2CCc3ccccc32)oc2ccccc12	-2%[11.6 µM]	-13%	-98%	-11%	?	79µM*
O=C(O)CCC(=O)N1CCc2cc(S(=O)(=O)N3CCCCC3)ccc21	1%	-13%	-7%	35%	-11%	9%
Cc1nonc1NC(=O)CSc1nc2ccccc2[nH]1	-29%	10%	?	?	-5%	?
COc1ccc(CCNC(=O)Cn2cc(S(=O)(=O)Cc3ccccc3Cl)c3ccccc32)cc1OC	/	-1%	-1%	19%	-7%	0%
CC1(C)C(=O)Nc2ccccc2N1C(=O)COC(=O)c1cccnc1Cl	-16%	1%	50µM*	/	-25%	?
Cc1ccc2[nH]c(O)c(N=NC(=O)c3ccc(NS(=O)(=O)c4cccs4)cc3)c2c1	-31%[57.1 µM]	?	22µM*	3%	-11%	?
O=C(NC(=S)Nc1ccc(Cl)c(C(=O)O)c1)c1ccc(OCc2ccccc2)cc1	-2%	8%	-15%	-22%	7%	38%
SMILES	WRN helicase inh	FEN1 inhibitor	POLH inh	Pol beta inh	Pol kappa inh	Pol iota inh
CCOC(=O)c1c(NC(=O)CCCOc2ccc(C(C)(C)C)cc2)sc2c1CCCC2	/	9%	-15%	12%	-18%	?
Cc1cc(N2CCN(c3ccccc3F)CC2)n2cnnc2n1	/	-13%	-7%	11%	-9%	14%
N#C/C(=C/c1ccc(OC(=O)c2ccc(Br)s2)cc1)c1nc2ccccc2[nH]1	-3%	-29%	-8%	/	-28%	59%
CCOC(=O)c1cc2c(=O)n3cccc(C)c3nc2n(C)c1=N	/	/	/	79µM*	/	/
CC1(C)C(=O)Nc2ccccc2N1C(=O)COC(=O)CCSc1ccccc1	-6%	-12%	-6%	-24%	-17%	-6%
CC(C)Sc1nnc(NC(=O)c2ccco2)s1	-3%[57.1 µM]	13%	89µM*	-22%	-17%	?
Cc1nnc(SCC(=O)Nc2sccc2C#N)n1Cc1ccccc1	-26%	1%	-63%	35µM*	?	20µM*
O=c1c(-c2cc(-c3ccc(F)cc3)nc3c2COc2ccc(Cl)cc2-3)coc2ccc(F)cc12	/	-4%	-10%	2%	-5%	27%
O=C(C[n+]1cc(Br)cc2ccccc21)c1ccccc1	-3%	-14%	2%	-3%	4%	-22%
COc1cc(CCNc2ccc3nnc(-c4ccccc4)n3n2)cc(OC)c1OC	4%	0%	2%	?	-19%	7%
COc1ccc(-n2[nH]c(C)cc2=O)cc1	-2%[57.1 µM]	5%	-11%	9%	-1%	1.1µM*
OCCSc1nc(-c2ccccc2)nc2ccc(F)cc12	6%	-26%	-16%	?	?	79µM*
CCC1C(=O)CC2CCN3C(=O)CCC1C23 (configuration not stated)	/	-12%	/	/	5%	18%
Cc1cccc(N2CCN(C(=O)NCc3noc4ccccc34)CC2)c1C	/	89µM*	-14%	?	-11%	-6%
Cn1c(=O)c2[nH]c(N=NNc3ccccc3F)nc2n(C)c1=O	-30%	2%	-17%	-3%	3%	25µM*
